Compound activity deposited in PubChem BioAssay by several laboratories.
MOR-DOR ag – agonists of human mu-delta opioid receptor heterodimerization; P35372+P41143; cells, OPRM1-OPRD1 heterodimerization, luminescence; activation, % at 9.3 µM; actives 0.3% (n = 340,000); AID 504326
MOR-DOR inv ag – inverse agonists of human mu-delta opioid receptor heterodimerization; P35372+P41143; cell-based MOR-DOR heterodimer luminescence, inverse agonism; inhibition, % at 9.3 µM; actives 0.21% (n = 340,000); AID 504357; in the data active = inhibition above about 22%, passing the limit was not always enough
V-ATPase pH – yeast V-ATPase proton transport regulation by pHLuorin. S. cerevisiae, pHLuorin cytosolic pH fluorescence. AID 504577. response, % at 10 µM. actives 0.37% (n = 350,000); in the data active = response mostly above about 7.3%, no sharp cut-off; inactive = mostly below about 5.4%; note: actives read high
MIN6 prolif-1 – MIN6 beta-cell proliferation induction; proliferation, % at 10 µM; actives 0.29% (n = 330,000); MIN6 cells proliferation, ATPlite luminescence, 48 h; cells starved in 0.2% serum; 100% = growth in 10% serum;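 active = compounds whose signal lies at least 3.5 SD above the mean of all wells on their plate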
HTR5A ag ctr – activates human HTR5A in OPRM1-OPRD1 agonist counter-screen | actives 0.61% (n = 340,000) | activation, % at 9.3 µM | AID 504692 | HTR5A agonist assay, luminescence, cell-based; in the data active = activation mostly above about 9.5%, no sharp cut-off; inactive = mostly below about 7.6%
Target sequence (P47898 whole entry, looked up): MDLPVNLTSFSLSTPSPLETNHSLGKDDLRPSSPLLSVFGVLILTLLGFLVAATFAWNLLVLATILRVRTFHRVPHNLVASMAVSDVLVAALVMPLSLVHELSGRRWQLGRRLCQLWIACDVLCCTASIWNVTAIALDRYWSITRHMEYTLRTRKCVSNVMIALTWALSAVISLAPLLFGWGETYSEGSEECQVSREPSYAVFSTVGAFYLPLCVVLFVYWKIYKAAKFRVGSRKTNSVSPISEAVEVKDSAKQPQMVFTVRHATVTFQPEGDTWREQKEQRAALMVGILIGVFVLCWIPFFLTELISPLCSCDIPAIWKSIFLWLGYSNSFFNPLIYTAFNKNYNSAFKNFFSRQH
HTR5A inv ctr – inverse agonist of human HTR5A in OPRM1-OPRD1 counter-screen. inhibition, % at 9.3 µM. HTR5A cell line, luminescence, inverse agonism. actives 0.083% (n = 340,000). AID 504634. P47898; in the data active = inhibition mostly above about 23%, no sharp cut-off; inactive = mostly below about 18%
MIN6 prolif-2 – MIN6 beta-cell replication induction, confirmed; shares compounds with MIN6 prolif-1; MIN6 beta-cell proliferation, ATPlite luminescence, 48 h; cells kept in 0.2% serum; scaled between 0.2% and 10% serum; proliferation increase, % at 50 µM; 920 tested, under 10 active; AID 463095;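 active = proliferation increase above 40% at any of the four tested concentrations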
OPRM1-D1 ag cf – confirmation of human OPRM1-OPRD1 heterodimerization agonists | shares compounds with MOR-DOR ag | cells, MOR-DOR heterodimerization, luminescence complementation | activation, % at 9.3 µM | actives 45% (n = 830)
HTR5A ag counter – activates human HTR5A in OPRM1-OPRD1 agonist counter-screen | AID 504905 | actives 8% (n = 830) | activation, % at 9.3 µM | HTR5A agonist counterscreen, cell luminescence | shares compounds with MOR-DOR ag; in the data active = activation above about 17%
Of the large screens only hits and unclear results are named; the others gave an inactive call (follow-up assays come after a bar, where shown). Hits are enriched below; roughly 1.7% of the tested compounds scored in any of these assays. Cut-off read from the data, not from the text of the source, unless noted: active = activation above about 18%; inactive = the rest.

CCOC(=O)C1(CCc2ccccc2)CCN(Cc2ccc3c(c2)OCCO3)CC1	MOR-DOR ag 24.7 | OPRM1-D1 ag cf inactive | HTR5A ag counter inactive
COC(=O)C1=C(c2c(C)noc2C)C[C@@H]2CC[C@H]1N2C(=O)NCc1ccc(C(F)(F)F)cc1	none
CC(Cc1ccccc1)NC(=O)/C=C/C(=O)O (stereo unspecified)	MIN6 prolif-1 7.3 (no result: V-ATPase pH) | MIN6 prolif-2 inactive
CC(=NCCN1CCOCC1)c1c(O)n(-c2ccccc2C)c(=O)[nH]c1=O	MIN6 prolif-1 12.1 | MIN6 prolif-2 inactive
COc1cc2ccc(=O)oc2c2ccoc12	MIN6 prolif-1 11.7 | MIN6 prolif-2 inactive
c1ccc(P(c2ccccc2)c2ccccn2)cc1	MIN6 prolif-1 5.8 | MIN6 prolif-2 inactive
Cc1c(C(c2ccc(O)cc2)c2c(O)c3ccccc3oc2=O)c(=O)n(-c2ccccc2)n1C (stereo unspecified)	none
COc1ccc2c(c1O)C13CCN(C)C(C2)C1CCC(=O)C3 (stereo unspecified)	none (no result: MOR-DOR ag, MOR-DOR inv ag, HTR5A ag ctr, HTR5A inv ctr)
CC[C@H](OC(C)=O)C(C[C@H](C)N(C)C)(c1ccccc1)c1ccccc1	MOR-DOR ag 220.6 | OPRM1-D1 ag cf inactive | HTR5A ag counter 51.6
O=C1NC(=O)C(C(CC(=O)c2ccccc2)c2ccccc2)C(=O)N1 (stereo unspecified)	none
COc1ccc2c(c1)/C(=C/c1cnc[nH]1)C(=O)N2	MIN6 prolif-1 18.5 | MIN6 prolif-2 inactive
CCOC(=O)C1(c2ccccc2)CCN(CC(=O)Nc2cccc3ccccc23)CC1	MOR-DOR ag 24.3 | OPRM1-D1 ag cf inactive | HTR5A ag counter inactive
Cc1ccsc1C(=O)C1CCCN(Cc2cnc(N3CCOCC3)s2)C1 (stereo unspecified)	none
CC(=O)O[C@@H]1CC[C@]2(C)C3CC[C@@]4(C)C(C[C@@H](O)[C@@H]4O)C3[C@@H](OC(C)=O)C[C@H]2C1 (stereo partly specified)	none
CC(=O)OC1C=CC2[C@H]3Cc4ccc(O)c5c4[C@@]2(CCN3C)C1O5 (stereo partly specified)	MOR-DOR ag 282.2 | OPRM1-D1 ag cf inactive | HTR5A ag counter inactive
CC1=NCCc2c1[nH]c1ccccc21	MOR-DOR ag 19.5 | OPRM1-D1 ag cf inactive | HTR5A ag counter inactive
CCOC(=O)C1(CCc2ccccc2)CCN(C2CCSCC2)CC1	none
CCOC(=O)C1(c2ccccc2)CCN(CCC(=O)Nc2ccc(F)cc2)CC1	MOR-DOR ag 131.4 | OPRM1-D1 ag cf 153.0 | HTR5A ag counter inactive
COc1cc2occc2c2oc(=O)ccc12	none
CCOC(=O)C1(CCc2ccccc2)CCN(Cc2ccc(NC(C)=O)cc2)CC1	MOR-DOR ag 292.7 | OPRM1-D1 ag cf 372.3 | HTR5A ag counter inactive
CN1CC[C@]23c4c5ccc(O)c4OC2C(O)C=CC3[C@H]1C5 (stereo partly specified)	none (no result: MOR-DOR ag, MOR-DOR inv ag) | HTR5A ag counter inactive
CN(C)C(CNC(=O)Cc1c(Cl)cccc1Cl)c1ccccc1 (stereo unspecified)	MOR-DOR ag 144.6 | OPRM1-D1 ag cf inactive | HTR5A ag counter inactive
COc1ccc2c3c1OC1[C@H](O)CCC4[C@@H](C2)N(C)CC[C@]314 (stereo partly specified)	MOR-DOR ag 45.9 | OPRM1-D1 ag cf inactive | HTR5A ag counter inactive
CN(C(=O)Cc1ccc(Cl)c(Cl)c1)C(CN1CCCC1)c1cccc(OCC(=O)O)c1 (stereo unspecified)	MOR-DOR ag 57.0 | OPRM1-D1 ag cf 36.9 | HTR5A ag counter inactive
Cc1oc(-c2ccccc2F)nc1CS(=O)CC(=O)N1CCC2(CC1)OCCO2 (stereo unspecified)	none
CCOC(=O)C1(CCOc2ccccc2)CCN(Cc2ccc(C)s2)CC1	MOR-DOR ag 32.8 | OPRM1-D1 ag cf 38.5 | HTR5A ag counter inactive
CCOC(=O)C1(c2ccccc2)CCN(CC(=O)c2ccc(NC(C)=O)cc2)CC1	none (no result: MIN6 prolif-1)
CCC(=NCCN1CCOCC1)c1c(O)n(-c2ccccc2C)c(=O)[nH]c1=O	none
C[C@@H]1O[C@@H](O[C@H]2C[C@@H](O)[C@]3(CO)[C@H]4[C@H](O)C[C@]5(C)[C@@H](C6=CC(=O)OC6)CC[C@]5(O)[C@@H]4CC[C@]3(O)C2)[C@H](O)[C@H](O)[C@H]1O	MOR-DOR ag 69.8, HTR5A ag ctr 30.1 | OPRM1-D1 ag cf 79.4 | HTR5A ag counter inactive
CC(=O)[C@H]1CCC2C3CC[C@H]4C[C@@H](O)CC[C@]4(C)C3CC[C@@]21C (stereo partly specified)	none
O=c1oc2ccccc2c(O)c1C(c1ccccn1)c1c(O)c2ccccc2oc1=O	MIN6 prolif-1 8.0 | MIN6 prolif-2 inactive
COC(=O)C1=C(c2ccc(S(C)(=O)=O)cc2)C[C@@H]2CC[C@H]1N2C(=O)NC1CCCCC1	none
Cc1cccc(OCC(=O)N2CCN(Cc3ccc4c(c3)OCO4)CC2)c1	none
CCOC(=O)C1(c2ccccc2)CCN(CCC(=O)Nc2ccccc2OC)CC1	MOR-DOR ag 91.8 | OPRM1-D1 ag cf inactive | HTR5A ag counter inactive
CC1(C)C2CC=C(CN3CCOCC3)C1C2 (stereo unspecified)	none
Cc1cc(C(=O)CS(=O)c2ccc(F)cc2)cc(C)c1OC(=O)N(C)C (stereo unspecified)	none
COc1ccc(CCn2c(O)c(C=NCCN3CCCCC3)c(=O)[nH]c2=O)cc1OC	MOR-DOR ag 78.9 | OPRM1-D1 ag cf inactive | HTR5A ag counter inactive
C=CCN1C(=O)NC(=O)/C(=C/c2ccc(N(C)C)c(Br)c2)C1=O	none
CC(NCc1cccc(Cl)c1Cl)C(O)c1ccccc1 (stereo unspecified)	none
CCC1(OC(=O)c2ccccc2)CC(C)N(C)CC1C (stereo unspecified)	MIN6 prolif-1 7.0 | MIN6 prolif-2 inactive
Cc1ccc(-n2c(O)c(C=NCCCn3ccnc3)c(=O)[nH]c2=O)cc1	none
CCCCC(=O)N/N=C/c1c(O)n(Cc2ccco2)c(=O)[nH]c1=O	none
CN1CC[C@]23c4c5ccc(OC6OC(C(=O)O)[C@@H](O)C(O)[C@H]6O)c4OC2C(O)C=CC3[C@H]1C5 (stereo partly specified)	none
O=C(N/N=C/c1c(O)n(Cc2ccco2)c(=O)[nH]c1=O)c1ccccc1O	MIN6 prolif-1 8.0 | MIN6 prolif-2 inactive
